Assay in all cases: DAPPL (digital affinity profiling via proximity ligation, sequencing); 10 mM Tris-HCl pH 7.5, 50 mM NaCl, 1 mM DTT, 4% glycerol, room temperature, 30 min; GST-TFs on glutathione beads, 16-mer random dsDNA library, 0.1% formaldehyde crosslink after washing; high values mean tight binding
In assay [1] the target is T1, FEV (Homo sapiens, UniProt Q99581 1-238).
T1 sequence: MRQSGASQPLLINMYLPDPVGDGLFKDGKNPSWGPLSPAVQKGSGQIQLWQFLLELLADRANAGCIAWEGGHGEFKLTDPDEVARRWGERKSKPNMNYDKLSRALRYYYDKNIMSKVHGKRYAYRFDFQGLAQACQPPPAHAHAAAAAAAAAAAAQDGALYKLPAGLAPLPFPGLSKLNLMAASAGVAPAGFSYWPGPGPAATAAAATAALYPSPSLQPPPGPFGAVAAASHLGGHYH
The note with it: protein: recombinant; tags: N-terminal GST; dsDNA, one strand shown. A digest of the protocol:
(§1)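 Yeast served to express human transcription factors as GST fusions, which were then captured on glutathione beads and labelled with DNA barcodes. Pooled with a tag-only sample, they were incubated with 200 nmole of a 16-mer random double-stranded DNA library for 30 min at room temperature in Tris/NaCl/DTT/glycerol buffer, washed, crosslinked with 0.1% formaldehyde, ligated by proximity, amplified by PCR and sequenced. Dividing each hexamer's read frequency for a factor by its frequency for the tag-only sample gives the binding signal.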

Assay [2] deals with ETV5 (Homo sapiens, UniProt P41161 1-510). Particulars: protein: recombinant; tags: N-terminal GST; dsDNA, one strand shown. A digest of the protocol: as §1
Sequence of ETV5 (P41161 whole entry): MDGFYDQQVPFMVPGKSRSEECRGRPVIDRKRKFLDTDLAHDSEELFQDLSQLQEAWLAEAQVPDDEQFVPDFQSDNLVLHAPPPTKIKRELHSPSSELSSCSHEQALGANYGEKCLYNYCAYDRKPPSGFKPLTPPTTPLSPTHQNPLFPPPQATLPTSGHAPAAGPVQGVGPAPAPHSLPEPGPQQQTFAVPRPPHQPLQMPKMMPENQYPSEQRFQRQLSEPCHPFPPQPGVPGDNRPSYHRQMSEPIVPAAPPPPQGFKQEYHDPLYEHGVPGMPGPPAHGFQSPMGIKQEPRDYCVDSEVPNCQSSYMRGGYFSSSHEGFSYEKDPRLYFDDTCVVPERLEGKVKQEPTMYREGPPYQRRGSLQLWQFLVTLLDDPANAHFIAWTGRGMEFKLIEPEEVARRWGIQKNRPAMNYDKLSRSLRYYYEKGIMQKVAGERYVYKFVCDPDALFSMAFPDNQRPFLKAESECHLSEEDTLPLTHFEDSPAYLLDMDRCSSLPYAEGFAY
In assay [3] the target is HSF1 (Homo sapiens, UniProt Q00613 1-529). Particulars: protein: recombinant; tags: N-terminal GST; chain copies: 3; dsDNA, one strand shown. Put shortly: as §1
Sequence of HSF1 (Q00613 whole entry): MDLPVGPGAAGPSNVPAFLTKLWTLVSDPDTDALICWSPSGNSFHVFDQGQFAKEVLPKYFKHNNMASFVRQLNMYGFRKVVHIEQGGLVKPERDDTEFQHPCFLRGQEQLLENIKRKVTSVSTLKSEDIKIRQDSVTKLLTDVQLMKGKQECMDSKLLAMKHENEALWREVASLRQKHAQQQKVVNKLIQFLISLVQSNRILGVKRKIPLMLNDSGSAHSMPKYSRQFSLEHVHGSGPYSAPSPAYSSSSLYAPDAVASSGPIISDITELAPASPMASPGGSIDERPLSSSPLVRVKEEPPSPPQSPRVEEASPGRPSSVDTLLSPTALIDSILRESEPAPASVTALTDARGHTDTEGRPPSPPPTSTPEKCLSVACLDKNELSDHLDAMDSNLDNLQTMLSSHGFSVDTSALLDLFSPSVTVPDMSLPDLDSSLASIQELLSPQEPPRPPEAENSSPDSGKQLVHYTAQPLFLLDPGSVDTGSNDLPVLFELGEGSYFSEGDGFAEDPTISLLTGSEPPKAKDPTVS
Assay [4] has as its target T2, SPIC (Homo sapiens, UniProt Q8N5J4 1-248).
T2 sequence: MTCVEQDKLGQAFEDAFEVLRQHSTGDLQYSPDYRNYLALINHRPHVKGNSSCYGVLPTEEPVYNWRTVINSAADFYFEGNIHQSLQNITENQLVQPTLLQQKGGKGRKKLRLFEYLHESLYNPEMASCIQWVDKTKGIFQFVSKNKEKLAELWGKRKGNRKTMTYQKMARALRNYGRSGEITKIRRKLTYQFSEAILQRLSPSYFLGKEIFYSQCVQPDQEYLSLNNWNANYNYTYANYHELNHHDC
The note with it: protein: recombinant; tags: N-terminal GST; dsDNA, one strand shown. A digest of the protocol:
as §1

Assay [5] concerns the target ELF4 (Homo sapiens, UniProt Q99607 1-663). The note with it: protein: recombinant; tags: N-terminal GST; dsDNA, one strand shown. A digest of the protocol: as §1
Assay [6] concerns the target T3, ELK4 (Homo sapiens, UniProt P28324-2 1-405).
T3 sequence: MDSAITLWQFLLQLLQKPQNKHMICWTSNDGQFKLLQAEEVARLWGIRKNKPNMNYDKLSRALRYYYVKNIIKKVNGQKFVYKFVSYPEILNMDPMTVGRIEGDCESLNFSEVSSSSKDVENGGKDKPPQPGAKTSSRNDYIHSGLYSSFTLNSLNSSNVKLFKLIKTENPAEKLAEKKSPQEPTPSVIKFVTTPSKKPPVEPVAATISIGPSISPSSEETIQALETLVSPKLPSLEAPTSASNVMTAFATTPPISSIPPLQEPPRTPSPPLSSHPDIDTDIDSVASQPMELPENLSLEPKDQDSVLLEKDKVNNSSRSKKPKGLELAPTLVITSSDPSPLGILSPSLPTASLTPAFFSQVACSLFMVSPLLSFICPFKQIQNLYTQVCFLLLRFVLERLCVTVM
Particulars: protein: recombinant; tags: N-terminal GST; dsDNA, one strand shown. Put shortly:
as §1

The target in assay [7] is T4, ETV2 (Homo sapiens, UniProt O00321 1-342).
T4 sequence: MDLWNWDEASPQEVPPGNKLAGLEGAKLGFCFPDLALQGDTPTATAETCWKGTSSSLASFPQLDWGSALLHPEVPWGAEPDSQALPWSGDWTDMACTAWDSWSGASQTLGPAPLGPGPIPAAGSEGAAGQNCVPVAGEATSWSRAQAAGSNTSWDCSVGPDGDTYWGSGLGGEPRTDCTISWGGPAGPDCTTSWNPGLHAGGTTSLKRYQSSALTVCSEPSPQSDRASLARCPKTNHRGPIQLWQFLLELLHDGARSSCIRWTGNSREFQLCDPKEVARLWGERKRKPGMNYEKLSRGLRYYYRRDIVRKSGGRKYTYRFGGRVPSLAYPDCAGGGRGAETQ
Particulars: protein: recombinant; tags: N-terminal GST; dsDNA, one strand shown. A digest of the protocol:
as §1

In assay [8] the target is T5, ELF3 (Homo sapiens, UniProt P78545 1-371).
T5 sequence: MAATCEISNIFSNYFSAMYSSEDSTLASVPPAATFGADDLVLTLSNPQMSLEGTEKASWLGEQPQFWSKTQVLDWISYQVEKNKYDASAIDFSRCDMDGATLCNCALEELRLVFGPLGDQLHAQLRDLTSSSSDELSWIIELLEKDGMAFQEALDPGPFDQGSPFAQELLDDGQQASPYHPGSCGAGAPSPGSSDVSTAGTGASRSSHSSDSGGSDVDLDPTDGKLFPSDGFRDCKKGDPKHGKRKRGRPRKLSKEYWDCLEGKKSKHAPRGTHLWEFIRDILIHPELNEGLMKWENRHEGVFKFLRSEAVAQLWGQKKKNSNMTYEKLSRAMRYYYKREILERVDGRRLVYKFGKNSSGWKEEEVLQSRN
The note with it: protein: recombinant; tags: N-terminal GST; dsDNA, one strand shown. A digest of the protocol:
as §1

Assay [9] addresses CRX (Homo sapiens, UniProt O43186 1-299). Particulars: protein: recombinant; tags: N-terminal GST; dsDNA, one strand shown. Put shortly:
as §1

The target of assay [10] is ETV1 (Homo sapiens, UniProt P50549 1-477). The note with it: protein: recombinant; tags: N-terminal GST; dsDNA, one strand shown. Put shortly:
as §1

Assay [11] deals with T6, ERF (Homo sapiens, UniProt P50548 1-548).
T6 sequence: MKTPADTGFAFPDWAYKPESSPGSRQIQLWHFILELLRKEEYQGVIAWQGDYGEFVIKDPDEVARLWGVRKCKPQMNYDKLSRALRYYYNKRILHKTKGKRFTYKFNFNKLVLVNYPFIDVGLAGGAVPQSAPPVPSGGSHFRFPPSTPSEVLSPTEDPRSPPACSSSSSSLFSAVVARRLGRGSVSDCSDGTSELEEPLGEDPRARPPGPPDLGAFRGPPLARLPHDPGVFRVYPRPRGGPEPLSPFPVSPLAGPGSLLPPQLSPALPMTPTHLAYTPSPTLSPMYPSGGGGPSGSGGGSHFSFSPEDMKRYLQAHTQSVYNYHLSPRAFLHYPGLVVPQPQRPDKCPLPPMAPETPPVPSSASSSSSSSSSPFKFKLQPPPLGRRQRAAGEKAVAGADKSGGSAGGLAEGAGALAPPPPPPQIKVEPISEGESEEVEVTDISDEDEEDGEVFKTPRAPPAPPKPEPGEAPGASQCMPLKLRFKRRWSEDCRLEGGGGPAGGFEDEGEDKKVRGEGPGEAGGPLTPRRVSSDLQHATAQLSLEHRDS
The note with it: protein: recombinant; tags: N-terminal GST; dsDNA, one strand shown. A digest of the protocol: as §1

The target in assay [12] is T7, ETV3L (Homo sapiens, UniProt Q6ZN32 1-361).
T7 sequence: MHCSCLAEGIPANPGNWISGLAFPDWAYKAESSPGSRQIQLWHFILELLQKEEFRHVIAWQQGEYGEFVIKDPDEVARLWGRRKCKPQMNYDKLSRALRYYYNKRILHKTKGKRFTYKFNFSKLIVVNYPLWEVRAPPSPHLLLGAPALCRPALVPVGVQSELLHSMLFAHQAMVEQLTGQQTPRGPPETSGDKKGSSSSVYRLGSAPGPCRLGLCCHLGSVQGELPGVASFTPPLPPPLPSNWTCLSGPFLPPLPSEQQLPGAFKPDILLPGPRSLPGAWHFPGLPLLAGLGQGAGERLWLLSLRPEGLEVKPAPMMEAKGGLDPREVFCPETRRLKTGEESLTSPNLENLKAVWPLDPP
Particulars: protein: recombinant; tags: N-terminal GST; dsDNA, one strand shown. A digest of the protocol: as §1

Assay [13] deals with T8, ETS2 (Homo sapiens, UniProt P15036 1-469).
T8 sequence: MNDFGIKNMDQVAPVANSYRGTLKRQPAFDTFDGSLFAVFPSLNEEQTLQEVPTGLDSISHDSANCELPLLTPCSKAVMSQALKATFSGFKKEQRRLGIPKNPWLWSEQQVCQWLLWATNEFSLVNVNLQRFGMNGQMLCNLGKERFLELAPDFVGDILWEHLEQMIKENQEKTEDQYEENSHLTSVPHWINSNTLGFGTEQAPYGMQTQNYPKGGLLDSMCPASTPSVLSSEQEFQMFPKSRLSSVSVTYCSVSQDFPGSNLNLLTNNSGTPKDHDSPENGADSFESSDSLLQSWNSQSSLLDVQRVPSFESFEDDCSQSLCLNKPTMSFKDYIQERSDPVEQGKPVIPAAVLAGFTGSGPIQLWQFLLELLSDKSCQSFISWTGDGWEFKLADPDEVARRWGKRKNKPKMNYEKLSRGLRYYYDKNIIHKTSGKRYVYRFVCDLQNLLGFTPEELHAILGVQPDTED
The note with it: protein: recombinant; tags: N-terminal GST; dsDNA, one strand shown. Put shortly:
as §1

The target in assay [14] is T9, SPDEF (Homo sapiens, UniProt O95238 1-335).
T9 sequence: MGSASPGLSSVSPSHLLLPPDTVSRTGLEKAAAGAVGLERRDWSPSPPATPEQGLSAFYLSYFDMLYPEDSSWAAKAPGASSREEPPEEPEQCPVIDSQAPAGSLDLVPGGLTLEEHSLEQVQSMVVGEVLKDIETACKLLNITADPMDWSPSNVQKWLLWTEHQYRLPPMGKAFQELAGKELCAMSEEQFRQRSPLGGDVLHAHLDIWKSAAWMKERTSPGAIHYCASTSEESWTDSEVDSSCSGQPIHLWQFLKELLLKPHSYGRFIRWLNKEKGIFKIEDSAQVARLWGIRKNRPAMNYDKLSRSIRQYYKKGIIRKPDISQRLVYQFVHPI
The note with it: protein: recombinant; tags: N-terminal GST; dsDNA, one strand shown. Put shortly:
as §1

Assay [15] deals with T10, ETV7 (Homo sapiens, UniProt Q9Y603 1-341).
T10 sequence: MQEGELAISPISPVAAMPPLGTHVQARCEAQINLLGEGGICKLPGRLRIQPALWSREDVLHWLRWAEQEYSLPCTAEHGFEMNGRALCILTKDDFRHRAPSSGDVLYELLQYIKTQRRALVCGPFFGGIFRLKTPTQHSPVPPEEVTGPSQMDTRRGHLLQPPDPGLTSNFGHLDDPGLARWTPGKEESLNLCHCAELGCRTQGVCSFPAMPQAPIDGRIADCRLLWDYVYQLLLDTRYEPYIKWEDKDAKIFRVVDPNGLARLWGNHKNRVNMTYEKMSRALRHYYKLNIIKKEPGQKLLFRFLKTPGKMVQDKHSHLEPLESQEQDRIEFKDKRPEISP
The note with it: protein: recombinant; tags: N-terminal GST; dsDNA, one strand shown. A digest of the protocol: as §1

In assay [16] the target is T11, ELF5 (Homo sapiens, UniProt Q9UKW6-2 1-255).
T11 sequence: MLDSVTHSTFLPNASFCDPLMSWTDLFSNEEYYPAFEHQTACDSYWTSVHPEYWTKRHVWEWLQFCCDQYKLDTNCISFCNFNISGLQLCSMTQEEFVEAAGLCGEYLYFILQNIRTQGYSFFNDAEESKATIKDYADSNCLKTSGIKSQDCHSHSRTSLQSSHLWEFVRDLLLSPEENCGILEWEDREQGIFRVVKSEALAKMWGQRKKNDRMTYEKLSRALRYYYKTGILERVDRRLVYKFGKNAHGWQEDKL
Particulars: protein: recombinant; tags: N-terminal GST; dsDNA, one strand shown. A digest of the protocol:
as §1

The target in assay [17] is T12, ETV3 (Homo sapiens, UniProt P41162-2 1-143).
T12 sequence: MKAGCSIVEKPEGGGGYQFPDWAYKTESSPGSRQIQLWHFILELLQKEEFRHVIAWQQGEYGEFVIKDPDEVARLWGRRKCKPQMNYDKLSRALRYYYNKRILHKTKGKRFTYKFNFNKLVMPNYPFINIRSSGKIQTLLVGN
The note with it: protein: recombinant; tags: N-terminal GST; dsDNA, one strand shown. A digest of the protocol: as §1

The target in assay [18] is ETV6 (Homo sapiens, UniProt P41212 1-452). The note with it: protein: recombinant; tags: N-terminal GST; dsDNA, one strand shown. Put shortly:
as §1

One sequence from article PMC7862700, “An all-to-all approach to the identification of sequence-specific readers for epigenetic DNA modifications on cytosine” can be followed below.

Sequence of ETV1 (P50549 whole entry): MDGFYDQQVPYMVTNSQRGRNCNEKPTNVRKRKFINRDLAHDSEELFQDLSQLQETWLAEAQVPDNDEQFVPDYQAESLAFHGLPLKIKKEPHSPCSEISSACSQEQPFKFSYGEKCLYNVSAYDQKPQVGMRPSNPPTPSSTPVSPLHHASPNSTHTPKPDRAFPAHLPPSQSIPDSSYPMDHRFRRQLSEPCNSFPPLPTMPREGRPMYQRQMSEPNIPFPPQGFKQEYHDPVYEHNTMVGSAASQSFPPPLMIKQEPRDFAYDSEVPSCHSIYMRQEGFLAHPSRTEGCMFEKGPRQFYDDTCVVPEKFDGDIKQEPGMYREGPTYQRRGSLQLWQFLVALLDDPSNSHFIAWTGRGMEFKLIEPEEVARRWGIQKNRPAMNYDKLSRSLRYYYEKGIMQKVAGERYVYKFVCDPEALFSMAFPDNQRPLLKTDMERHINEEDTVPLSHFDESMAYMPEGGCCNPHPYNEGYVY
Sequence of ETV6 (P41212 whole entry): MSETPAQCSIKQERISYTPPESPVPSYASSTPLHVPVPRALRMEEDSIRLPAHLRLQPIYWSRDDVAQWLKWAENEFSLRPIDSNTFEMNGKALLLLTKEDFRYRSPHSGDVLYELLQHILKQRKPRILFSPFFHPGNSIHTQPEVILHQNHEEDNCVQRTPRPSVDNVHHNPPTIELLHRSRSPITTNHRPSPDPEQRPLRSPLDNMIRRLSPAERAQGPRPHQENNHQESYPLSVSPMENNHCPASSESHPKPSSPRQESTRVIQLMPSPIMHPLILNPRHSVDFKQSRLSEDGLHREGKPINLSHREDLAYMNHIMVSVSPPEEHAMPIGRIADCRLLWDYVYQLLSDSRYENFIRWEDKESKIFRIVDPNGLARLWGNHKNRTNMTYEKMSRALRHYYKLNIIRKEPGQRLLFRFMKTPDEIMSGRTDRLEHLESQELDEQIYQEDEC
Sequence of CRX (O43186 whole entry): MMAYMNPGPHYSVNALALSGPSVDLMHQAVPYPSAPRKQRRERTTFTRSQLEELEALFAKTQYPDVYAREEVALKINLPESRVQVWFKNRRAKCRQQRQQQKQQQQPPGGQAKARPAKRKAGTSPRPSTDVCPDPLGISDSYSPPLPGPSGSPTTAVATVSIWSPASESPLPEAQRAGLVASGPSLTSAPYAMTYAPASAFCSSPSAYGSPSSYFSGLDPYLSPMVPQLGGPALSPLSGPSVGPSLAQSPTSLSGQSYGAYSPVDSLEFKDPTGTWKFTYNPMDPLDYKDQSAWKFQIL
Sequence of ELF4 (Q99607 whole entry): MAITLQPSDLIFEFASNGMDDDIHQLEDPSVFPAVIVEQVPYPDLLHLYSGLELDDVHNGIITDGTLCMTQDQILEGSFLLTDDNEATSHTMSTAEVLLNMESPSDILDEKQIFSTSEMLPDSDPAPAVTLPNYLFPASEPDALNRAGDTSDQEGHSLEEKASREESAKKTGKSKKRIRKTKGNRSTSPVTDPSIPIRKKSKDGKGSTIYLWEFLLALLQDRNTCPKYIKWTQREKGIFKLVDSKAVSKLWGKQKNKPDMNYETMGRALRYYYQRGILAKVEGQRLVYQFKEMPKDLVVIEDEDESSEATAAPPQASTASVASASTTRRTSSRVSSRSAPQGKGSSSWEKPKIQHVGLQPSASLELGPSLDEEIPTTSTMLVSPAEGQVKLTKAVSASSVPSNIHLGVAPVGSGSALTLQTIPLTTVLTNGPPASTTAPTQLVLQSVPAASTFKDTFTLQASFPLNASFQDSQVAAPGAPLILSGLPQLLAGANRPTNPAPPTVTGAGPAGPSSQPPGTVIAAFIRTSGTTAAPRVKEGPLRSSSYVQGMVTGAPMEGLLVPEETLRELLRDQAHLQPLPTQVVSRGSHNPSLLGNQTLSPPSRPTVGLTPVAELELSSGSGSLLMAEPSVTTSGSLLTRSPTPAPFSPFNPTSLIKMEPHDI

As for ATCTCG, the binding signal is 1.19 fold enrichment (6-mer frequency, TF over GST control) in [1]; 1.35 fold enrichment (6-mer frequency, TF over GST control) in [2]; 2.44 fold enrichment (6-mer frequency, TF over GST control) in [3]; 1.19 fold enrichment (6-mer frequency, TF over GST control) in assay [4]; 1.32 fold enrichment (6-mer frequency, TF over GST control) in assay [5]; 1.42 fold enrichment (6-mer frequency, TF over GST control) in assay [6]. The binding signal was 1.51 fold enrichment (6-mer frequency, TF over GST control) in assay [7]; 1.55 fold enrichment (6-mer frequency, TF over GST control) in assay [8]; 1.92 fold enrichment (6-mer frequency, TF over GST control) in assay [9]; 1.46 fold enrichment (6-mer frequency, TF over GST control) in assay [10]; 1.36 fold enrichment (6-mer frequency, TF over GST control) in assay [11]; 1.38 fold enrichment (6-mer frequency, TF over GST control) in assay [12]. Further, the binding signal is 1.42 fold enrichment (6-mer frequency, TF over GST control) in assay [13]; 1.28 fold enrichment (6-mer frequency, TF over GST control) in [14]; 1.38 fold enrichment (6-mer frequency, TF over GST control) in assay [15]; 1.28 fold enrichment (6-mer frequency, TF over GST control) in assay [16]; 1.29 fold enrichment (6-mer frequency, TF over GST control) in [17]; 1.3 fold enrichment (6-mer frequency, TF over GST control) in [18].
